# Laboratory results: the supplement of paper PMC7156485
# ± gives the standard deviation of the averaged measurements.
# How the values were obtained:
# Conditions in all cases: concentration: 10 µM; 24 h
# HCC1569 [1] = experiment: cell number relative to DMSO (% of DMSO); higher = more cells (less growth inhibition / toxicity)
# Outline: (§1)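 Six fields per well were imaged at ×10 after the cells were fixed in 3.7% formaldehyde and stained with a rabbit anti-H1.0 antibody, an AlexaFluor 647 secondary and DAPI. The HCC1569 and TDF cells had been plated at 800 per well in 384-well plates (RPMI, 10% FBS) and treated in triplicate with compounds at 10 µM for 24 h at 37 °C. The values are the median of replicates of H1.0 nuclear intensity or cell number, as percent of the plate control. Smoothing for positional effects was applied to HCC1569 data.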
# TDF [2] = experiment: as above
# Outline: as §1
# TDF [3] = experiment: H1.0 immunofluorescence intensity relative to DMSO (% of DMSO); higher = stronger H1.0 induction, active = 120 or more
# Outline: as §1
# HCC1569 [4] = experiment: H1.0 immunofluorescence intensity relative to DMSO (% of DMSO); higher = stronger H1.0 induction, active = 140 or more
# Outline: as §1
# 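Throughout, for H1.0 immunofluorescence intensity relative to DMSO: TDF is a line of transformed human dermal fibroblasts of mesenchymal origin.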
# 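Throughout, for cell number relative to DMSO: TDF denotes transformed human dermal fibroblasts of mesenchymal origin.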
SMILES,cell number (HCC1569 [1]),cell number (TDF [2]),H1.0 immunofluorescence intensity (TDF [3]),H1.0 immunofluorescence intensity (HCC1569 [4])
CC12Cc3cn[nH]c3CC1CCC1C2CCC2(C)C1CCC2(C)O (stereo unspecified) [Stanozolol],94.4,99.5,97.2 (inactive),87.3 (inactive)
CCC1(c2ccc(N)cc2)CCC(=O)NC1=O (racemic) [DL-Aminoglutethimide],109,102,93.1 (inactive),109 (inactive)
O=P([O-])(O)C(Cl)(Cl)P(=O)([O-])O.[Na+].[Na+] [Clodronic acid],101,101,93.4 (inactive),96.4 (inactive)
Br.CC1NCCc2cc(O)c(O)cc21 (stereo unspecified),100,93.9,105 (inactive),94.9 (inactive)
CC(C)=CCCC1=CC(=O)c2c(O)ccc(O)c2C1=O [Deoxyshikonin],32,34.6,119 (inactive),171 (active)
CC(Cc1ccc2c(c1)OC(C(=O)[O-])(C(=O)[O-])O2)NCC(O)c1cccc(Cl)c1.[Na+].[Na+] (stereo unspecified),97.5,106,88.7 (inactive),95.9 (inactive)
COC(C)C(O)(C(=O)OCC1=CCN2CCC(O)C12)C(C)C (stereo unspecified) [Heliotrine],99.8,105,91.4 (inactive),90.6 (inactive)
CCCCCC(C=CC=CCCCCCCCC(=O)O)OO (stereo unspecified),99.9,108,99.2 (inactive),94.4 (inactive)
COc1cc(CC(C)N)c(OC)cc1I.Cl (racemic),101,109,91.3 (inactive),88.9 (inactive)
C#CCNC(C)Cc1ccccc1.Cl (stereo not drawn) [R-(-)-Desmethyldeprenyl hydrochloride],102,103,97.2 (inactive),90.7 (inactive)
Cc1cc(C(=O)CN2CCCC2)c(C)n1-c1ccc(F)cc1,99,102,99.9 (inactive),94.1 (inactive)
"CC1OC(OC2CC(O)C3(CO)C4C(O)CC5(C)C(C6=CC(=O)OC6)CCC5(O)C4CCC3(O)C2)C(O)C(O)C1O (single isomer, unassigned; (-)) [(-)-Ouabain]",49.5 ± 1.9,42.1 ± 1.4,119 (inactive),130 (inactive)
CS(=O)(=O)O.S=C=Nc1cccc(C2(N3CCCCC3)CCCCC2)c1 [Metaphit methanesulfonate],106,107,83.4 (inactive),94.5 (inactive)
CC1CN(C2CCC(C#N)(c3ccc(F)cc3)CC2)CCC1(C(=O)O)c1ccccc1.Cl (stereo unspecified) [Levocabastine.HCl],102,103,102 (inactive),115 (inactive)
